Data as given in the supplement of paper PMC3334620.
In all, about 33,000 sequences were measured (“E-score (-0.5 to 0.5)”: median about -0.043, highest 2% from about 0.37 on). This excerpt belongs to a sample that is enriched for the highest values.

Target: T1, Upc2 (UniProt Q12151)
T1 sequence: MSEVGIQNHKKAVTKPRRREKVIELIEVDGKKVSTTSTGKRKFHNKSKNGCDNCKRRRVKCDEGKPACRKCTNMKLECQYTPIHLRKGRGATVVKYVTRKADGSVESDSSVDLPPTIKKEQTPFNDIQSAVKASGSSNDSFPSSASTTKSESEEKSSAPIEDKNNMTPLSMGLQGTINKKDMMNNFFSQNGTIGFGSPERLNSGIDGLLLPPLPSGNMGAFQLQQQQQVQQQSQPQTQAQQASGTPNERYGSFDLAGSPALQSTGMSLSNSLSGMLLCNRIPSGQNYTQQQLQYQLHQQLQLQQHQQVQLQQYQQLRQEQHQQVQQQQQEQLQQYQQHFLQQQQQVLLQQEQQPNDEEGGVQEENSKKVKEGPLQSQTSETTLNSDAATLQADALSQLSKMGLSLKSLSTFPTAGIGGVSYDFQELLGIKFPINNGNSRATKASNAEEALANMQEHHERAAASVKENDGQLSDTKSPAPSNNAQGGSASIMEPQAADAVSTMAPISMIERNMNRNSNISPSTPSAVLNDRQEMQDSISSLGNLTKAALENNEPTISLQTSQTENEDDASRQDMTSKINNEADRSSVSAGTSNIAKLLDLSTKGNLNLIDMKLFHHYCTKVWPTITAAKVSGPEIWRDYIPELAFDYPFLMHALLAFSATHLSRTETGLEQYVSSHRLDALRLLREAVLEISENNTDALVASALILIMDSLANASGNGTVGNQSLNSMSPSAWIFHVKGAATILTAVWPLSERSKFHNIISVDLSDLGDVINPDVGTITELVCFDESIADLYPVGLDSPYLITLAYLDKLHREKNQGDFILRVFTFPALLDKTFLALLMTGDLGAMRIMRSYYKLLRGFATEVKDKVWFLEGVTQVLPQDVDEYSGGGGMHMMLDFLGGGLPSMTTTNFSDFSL
Test: PBM E-score (8-mer binding enrichment) (E-score (-0.5 to 0.5)); higher = stronger / more preferred TF binding
Settings: protein concentration: 200 nM; construct: GST-full length
Procedure, shortened: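 Universal all-10-mer Agilent arrays, fresh or stripped once, were converted to double-stranded form by primer extension. GST-tagged yeast transcription factors from PURExpress in vitro transcription/translation, full-length or DNA-binding domain only, were applied at about 100-200 nM and detected with fluorescent anti-GST. After masliner normalisation, the Universal PBM Analysis Suite scored each ungapped eight-base word together with its reverse complement by E-score.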

| Sequence | PBM E-score |
| --- | --- |
| CACCAATC | -0.249 |
| ATCGTAGC | 0.356 |
| CCTCGTAC | 0.477 |
| GAAAGCCA | -0.231 |
| AAGATGGG | -0.219 |
| CACGAGCG | 0.17 |
| GACGAAGC | 0.00181 |
| ATAGGTCC | -0.132 |
| ATATAAGA | 0.22 |
| GGGACGAC | -0.244 |
| CGATTCGA | 0.0594 |
| CCACGAGA | -0.277 |
| CCTCGATA | -0.0083 |
| AGAGCCCG | -0.0194 |
| TAATTGGA | -0.00998 |
| CTCGCCCA | -0.102 |
| CCGGGCAC | -0.214 |
| ACGCTAGG | -0.165 |
| AACGACCA | 0.405 |
| CTTGACTC | -0.0404 |
| ATCTATAC | 0.287 |

| Sequence | PBM E-score |
| --- | --- |
| TGATCCAA | -0.132 |
| AGACTGCG | -0.17 |
| CCAATCGG | -0.174 |
| CGATCGTA | 0.437 |
| GGCGTAGA | 0.048 |
| AACTATCA | 0.134 |
| AATCGATT | 0.128 |
| CGGGCCAA | -0.307 |
| ACCGTAAT | 0.0464 |
| GGATCGTA | 0.422 |
| AGTATACC | 0.124 |
| CCAGTTAC | -0.21 |
| GAACGGCA | 0.27 |
| AAAAGCGA | 0.175 |
| ACCGAACT | 0.0158 |
| ACGAGTCA | 0.249 |
| CGGGTACG | 0.43 |
| CGATTGAA | 0.0171 |
| AACGAACT | 0.371 |
| CCTATGAG | -0.28 |
| CACGACCA | -0.0648 |

| Sequence | PBM E-score |
| --- | --- |
| CGTAAGAG | 0.316 |
| AGTACGAC | 0.409 |
| ACGTAGCA | 0.0515 |
| CACGAAGA | 0.0935 |
| AGCGACGA | 0.185 |
| GCGTTCAA | 0.173 |
| GTGCCAAC | -0.0672 |
| ACGCACTC | 0.151 |
| AACGACGG | 0.437 |
| CGGTTTAG | 0.161 |
| CAACGGCA | -0.0468 |
| AACGACGC | 0.442 |
| AAGAAGGC | -0.216 |
| CACTCGTC | 0.0141 |
| GAGCAGCA | -0.098 |
| TCAGCGGA | -0.0114 |
| ATACGAGG | 0.487 |
| ATGTACGA | 0.472 |
| CCACGATA | -0.0526 |
| ACACGGGC | -0.0605 |
| CCGTACAC | 0.382 |
